For 40 molecules, growth results are on record in PubChem BioAssay (NCI).

The panel holds about 83,000 compounds, 20% with a hit somewhere; the sample as a whole holds those more often.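 Activity criterion: percent growth below 10, measured after cells in 96-well plates were exposed to a single compound concentration for 48 hours.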 The source made the active and inactive calls.

For the test, the system named is MDA-MB-468 breast. The experiment in a line: NCI-60 one-dose screen, 48 h (100 = growth as untreated, 0 = no growth, -100 = all killed). The conditions noted are these: 10 µM unless noted.
Turning to `CCC(=O)Oc1cc(/C=C/C(=O)O[C@H]2C[C@H]3CN4CCc5c([nH]c6cc(OC)ccc56)[C@@H]4C[C@@H]3[C@@H](C(=O)OC)[C@@H]2OC)ccc1OC`, the growth is 71.3% (inactive).
Regarding `O=C1OCC2=C1C(c1cccc(C(F)(F)F)c1)c1cc3c(cc1N2CCO)OCCO3` (stereo not given), the growth was 13.5% (inactive).
On to `CCCCCCCCCCCCCC(=O)C(C)N` (stereo not given), for which the growth was 33.3% (inactive).
On to `CCCCCCN1C(=O)CN=C1Nc1ccc2cc3ccc(NC4=NCC(=O)N4CCCCCC)cc3nc2c1`, for which the growth was 3.94% (active).
Under `O=C(Nc1ccc2ncnc(Nc3ccc(F)c(Cl)c3)c2c1)c1ccccc1` stands -8.33% (active); under `CN=C(NC)N/N=C(C)\C=N\NC(=NC)NC`, 121% (inactive).
As for `COc1ccc(NC(=O)n2nc(/C=C\c3ccc(O)c(OC)c3)cc2/C=C\c2ccc(O)c(OC)c2)cc1`, the growth is 34.7% (inactive).
Under `O[C@H]1CO[C@H]2[C@@H]1OC[C@@H]2Oc1ccc(Nc2nc(Nc3ccc(F)c(Cl)c3)ncc2F)cc1Cl` stands 97.6% (inactive); under `COC(=O)[C@H]1CCCN1C(=O)[C@H]1CCCN1C(=O)[C@H](Cc1c[nH]c2ccccc12)NC(=S)Nc1cc(C(F)(F)F)cc(C(F)(F)F)c1`, 61% (inactive); under `N#CC1=C(N)Oc2c(sc3c(Br)cccc23)C1c1ccccn1` (stereo not given), 25.6% (inactive).
`O=C(O)c1cc([N+](=O)[O-])ccc1Cl`: the growth is 109% (inactive).
As to `COc1ccc(C2CC(c3cccs3)=NN2c2ccc(S(N)(=O)=O)cc2)cc1` (stereo not given), the growth was 8.49% (active).
As for `CCCOC(=O)Nc1nc2ccc(SCC)cc2s1`, the growth is 46.2% (inactive).
Consider `O=C(O)[C@@H]1c2ccccc2-c2ccccc2[C@H]1C(=O)O`, for which the growth is 97.5% (inactive).
The value for `Cc1ccc(NC(=O)c2sc3nc4c(cc3c2N)C(=O)CCC4)cc1Cl` was 105% (inactive).
The value for `O=C(Cn1nc(-c2cccc3ccccc23)ccc1=O)NCc1cccc(Cl)c1` was 12.8% [50 µM] (inactive); that for `O=C(CSc1nnc(-c2ccc(NC(=O)c3cccnc3)cc2)o1)N[C@@H](Cc1ccc(O)cc1)C(=O)O` was 110% (inactive).
On to `Cc1ccc2c(n1)C(=O)C(Br)=C(CC(C)C)C2=O`, for which the growth is 91.1% (inactive).
`CC(C)n1cc(C2=C(c3cccc4ccccc34)C(=O)NC2=O)c2cc(Br)ccc21`: the growth is 44.4% (inactive).
As for `CN(C)Cc1cc(C(C)(C)C)cc(Br)c1O`, the growth is 90.2% (inactive).
Under `CSc1nc2ncnc(SC)c2[nH]1` stands 106% (inactive); under `COC1=CC(=O)OC(c2ccc(OC)cc2)C1` (stereo not given), 112% (inactive); under `O=C(Cc1ccccc1)Nc1nnc(NC2CCN(c3nnc(NC(=O)Cc4ccccc4)s3)CC2)s1`, 125% (inactive).
In the case of `O=C(Nc1ccc(N2CCNCC2)cn1)c1[nH]ncc1Nc1ncnc2sc3c(c12)CCC3`, the growth is -37.9% (active).
With `C=C1C(=O)O[C@H]2[C@H]1CC/C(COC(=O)CSCSCC(=O)OC/C1=C/CC[C@@]3(C)O[C@H]3[C@H]3OC(=O)C(=C)[C@@H]3CC1)=C\CC[C@@]1(C)O[C@@H]21`, the growth was -14.2% (active).
Consider `COc1ccc(-c2nnc(SCC(=O)c3ccc(Cl)cc3)o2)cc1`, for which the growth is 109% (inactive).
For `CCCc1cc(C(N)=S)ccn1`, the growth was 102% (inactive).
Consider `Clc1cccc(Nc2nc(Nc3cnc4ccccc4c3)c3[nH]cnc3n2)c1`, for which the growth was 86% (inactive).
On to `Cc1cccc2c1C[C@@]1(C2=O)C(c2ccc(C(C)(C)C)cc2)=NOS1=O` (stereo not given in full), for which the growth was 88.2% (inactive).
Regarding `Cc1ccc(C=C2C(=O)NC(=O)NC2=O)cc1`, the growth is 108% (inactive).
The value for `O=c1nc2c(-c3nc4ccccc4s3)n[nH]n2c2sc3c(c12)CCCC3` was 120% (inactive); that for `C=CCn1c(-c2ccc(-c3nc4ccc(C)cc4[nH]3)cc2)n[nH]c1=S` was 95.6% (inactive).
With `CCCCCCNC(=O)Oc1ccc(/C(=C(\C)c2ccc(Cl)cc2)c2ccc(OCCN(C)C)cc2)cc1`, the growth was 84.3% (inactive).
Turning to `c1ccc2c(-c3c4ccsc4cc4[nH]c5ccccc5c34)c[nH]c2c1`, the growth is 15.7% (inactive).
For `CCOC(=O)Oc1c(OC)cc(C(=O)c2ccc(OC)c(OC(=O)CCl)c2OC)cc1OC`, the growth was 0.206% (active).
Under `CCN(CC)CCCC(C)NCc1ccccc1` (stereo not given) stands 112% (inactive); under `Nc1ncnc2c1C(c1ccc([N+](=O)[O-])cc1)c1sc3c(F)cccc3c1O2` (stereo not given), -15% (active).
Consider `C=CC(=O)NCc1cccc(Nc2ncc(Br)c(NCCCNC(=O)C3CCC3)n2)c1`, for which the growth is -80.4% (active).
Regarding `S=c1sc2ccccc2n1CN1CCCCC1`, the growth is 108% (inactive).
Consider `Nc1nc(-c2ccccn2)cc(-c2cc(-c3ccccn3)nc(N)n2)n1`, for which the growth was 98.7% (inactive).
